Test results reported in PubChem BioAssay.
Values without a mark were called inactive. No rule for the calls is given here.

Biological target: Pantothenate synthetase (Mycobacterium tuberculosis (strain ATCC 25618 / H37Rv)) (UniProt P9WIL5)
Assay: Coupled enzyme confirmation of inhibitors against recombinant Mtb PanC (AID 375);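 also: 0% = full reaction with vehicle and 100% = no enzyme background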
Settings: coupled enzyme assay; at 10 µM, stronger effect = higher value

Chain of Pantothenate synthetase (Mycobacterium tuberculosis (strain ATCC 25618 / H37Rv)) (P9WIL5 whole entry, looked up): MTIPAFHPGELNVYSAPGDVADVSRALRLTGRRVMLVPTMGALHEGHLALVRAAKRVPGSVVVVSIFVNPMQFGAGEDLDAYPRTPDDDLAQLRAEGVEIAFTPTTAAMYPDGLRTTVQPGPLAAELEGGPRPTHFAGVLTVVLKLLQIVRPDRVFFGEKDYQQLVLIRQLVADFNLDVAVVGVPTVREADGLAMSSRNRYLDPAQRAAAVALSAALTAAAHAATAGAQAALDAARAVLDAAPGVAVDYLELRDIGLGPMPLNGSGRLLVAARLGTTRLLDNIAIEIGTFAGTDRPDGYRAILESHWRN

SMILES | inhibition
Cc1ccc(C2C(C(=O)c3sc(C)nc3C)=C(O)C(=O)N2CCN(C)C)o1 (configuration not stated) | 0%
COc1cc2c(C#N)c(N3CCN(c4ccccc4OC)CC3)nc(N)c2c(N)n1 | 0%
Cc1ccc(Nc2cc(C)nc3nnnn23)cc1 | 6%
Cc1ccc(NC(=O)CSC2=C(C#N)C(c3ccc4c(c3)OCO4)CC(=O)N2)cc1C (configuration not stated) | 0%
COc1ccccc1-c1nc2n(n1)C(c1cccs1)C(C(=O)Nc1cccnc1)=C(C)N2 (configuration not stated) | 0%
CCO/C([O-])=N/c1c[n+](N2CCOCC2)no1 | 0%
C(=C\c1ccccc1)/CN1CCN(Cc2ccc3c(c2)OCCO3)CC1 | 1%
Cc1nc2ccccc2c(=O)n1NC(=O)c1ccc(F)cc1Cl | 5%
O=C(Cn1c(=O)n(Cc2ccc3c(c2)OCO3)c(=O)c2ccccc21)N1CCCc2ccccc21 | 0%
COC(=O)C1C2C=CC3(CN(CC4CCCO4)C(=O)C13)O2 (configuration not stated) | 0%
COc1ccc(S(=O)(=O)N2CCN(Cc3ccc(Cl)cc3)CC2)cc1 | 0%
CCc1nccn1S(=O)(=O)c1ccc2ccc(C)cc2c1 | 3%
O=C1CC(c2ccccc2)n2nc(NC(=O)c3ccccn3)nc2N1 (configuration not stated) | 0%
O=C(COc1ccccc1Cl)OCC(=O)N1CCN(S(=O)(=O)c2ccccc2)CC1 | 8%
O=C(C1=C(O)C(=O)N(Cc2ccccc2)C1c1ccncc1)c1ccco1 (configuration not stated) | 0%
CSc1ccc(S(=O)(=O)Nc2cccc(F)c2)cc1 | 0%
O=C(Nc1ccccc1C(=O)NCCCn1ccnc1)c1ccccc1 | 3%
